A selection: hits, their analogues and other compounds. The true share with any hit is near 1.3%.
RAD52 inh: RAD52 DNA annealing inhibitors, primary screen, biochemical, FRET, single point, set 2; DNA repair protein RAD52 homolog (Homo sapiens), P43351; recombinant RAD52 DNA annealing, FRET fluorescence; inhibition, % at 18.7 µM; actives 0.46% (n = 360,000);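 active = every replicate showing at least 50% inhibition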
RAD54 branch: inhibitors of human RAD54 branch migration, primary screen, biochemical, fluorescence, single point | DNA repair and recombination protein RAD54-like (Homo sapiens), Q92698 | RAD54 Holliday junction branch migration, FAM/BHQ fluorescence | inhibition, % at 10.4 µM | actives 0.14% (n = 360,000) | AID 602329, 2012;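 active = mean normalized replicate activity at least 40 and at least half of replicates scoring 40 or more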;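 note: inhibitors cause a drop in the FAM fluorescence signal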
DNA FID counter: compounds displacing fluorescent DNA intercalator, primary screen, artefact control for HCV NS3 helicase inhibitor project, biochemical, FID fluorescence; DNA fluorescent intercalator displacement; inhibition, % at 7.9 µM; actives 0.17% (n = 290,000); AID 1845, 2009; in the data active = inhibition above about 37%;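 note: higher means more ethidium bromide displaced from hairpin DNA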
PREPL inh: PREPL enzyme inhibitors, primary screen, biochemical, fluorescence polarization | Prolyl endopeptidase-like (Homo sapiens), Q4J6C6 | recombinant PREPL, fluorescence polarization activity-based probe | inhibition, % at 5.96 µM | actives 0.68% (n = 320,000) | AID 2751, 2010
Target sequence (Q4J6C6 whole entry, looked up): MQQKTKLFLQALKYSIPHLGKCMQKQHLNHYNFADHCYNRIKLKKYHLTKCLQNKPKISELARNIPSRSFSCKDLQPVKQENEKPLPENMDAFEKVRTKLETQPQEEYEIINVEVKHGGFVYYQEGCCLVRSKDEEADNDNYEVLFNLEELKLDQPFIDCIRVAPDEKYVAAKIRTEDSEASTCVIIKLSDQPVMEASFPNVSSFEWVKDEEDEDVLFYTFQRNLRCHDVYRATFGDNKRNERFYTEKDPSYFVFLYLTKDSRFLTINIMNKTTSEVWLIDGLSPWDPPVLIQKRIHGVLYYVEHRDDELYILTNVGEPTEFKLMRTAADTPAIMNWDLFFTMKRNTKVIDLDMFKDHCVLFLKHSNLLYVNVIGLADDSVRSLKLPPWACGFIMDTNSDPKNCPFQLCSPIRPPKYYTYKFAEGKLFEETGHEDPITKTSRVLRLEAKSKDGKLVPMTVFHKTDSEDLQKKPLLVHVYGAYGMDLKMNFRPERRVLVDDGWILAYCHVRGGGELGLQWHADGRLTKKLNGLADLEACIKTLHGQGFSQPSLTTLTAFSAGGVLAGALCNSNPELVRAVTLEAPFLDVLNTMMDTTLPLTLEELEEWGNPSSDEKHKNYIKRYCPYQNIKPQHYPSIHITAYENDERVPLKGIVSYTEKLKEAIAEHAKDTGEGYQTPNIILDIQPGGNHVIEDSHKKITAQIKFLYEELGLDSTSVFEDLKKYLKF
UBC13 polyUb: UBC13 polyubiquitin chain formation inhibitors, primary screen, biochemical, TR-FRET, uHTS; Ubiquitin-conjugating enzyme E2 N (Homo sapiens), P61088; inhibition, % at 20 µM; actives 0.47% (n = 330,000); AID 485273, 2010; in the data active = inhibition above about 45%, passing the limit was not always enough
beta cell repl: inducers of MIN6 beta-cell proliferation, primary screen, ATP luminescence, uHTS; MIN6 cells proliferation, ATPlite luminescence, 48 h; cells starved in 0.2% serum; 100% = growth in 10% serum; proliferation, % at 10 µM; actives 0.29% (n = 330,000); AID 2380, 2010;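 active = compounds whose signal lies at least 3.5 SD above the mean of all wells on their plate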
PREPL inh cf: human PREPL enzyme inhibitors, confirmation, biochemical, fluorescence polarization; shares compounds with PREPL inh; actives 67% (n = 2,000); recombinant PREPL, fluorescence polarization activity probe; inhibition, % at 5.96 µM
Numbers stand for hits. Cut-off read from the data, not from the text of the source, unless noted: active = inhibition above about 43%; inactive = the rest.

What do the screens show for `COc1ccc2[nH]c(=O)c(CN(C(C)=O)c3cc(C)ccc3C)cc2c1`?
RAD52 inh: inactive; RAD54 branch: inactive

What do the screens show for `COc1ccc(NCc2nnc(SCc3ccc(Cl)cc3)n2-c2ccccc2)cc1`?
DNA FID counter: inactive; PREPL inh: 52; UBC13 polyUb: inactive; beta cell repl: inactive; PREPL inh cf: 49

How did Cc1cccn2c(Nc3ccccc3)c(-c3ccccn3)nc12 do in these assays?
RAD52 inh: inactive; RAD54 branch: inactive; DNA FID counter: inactive; PREPL inh: inactive; UBC13 polyUb: inactive; beta cell repl: inactive

How did COCC#Cc1ccc([C@@H]2[C@H](CO)N3CCCCN(S(=O)(=O)c4ccccc4F)C[C@@H]23)cc1 do in these assays?
RAD52 inh: inactive; RAD54 branch: inactive

How did O=C1/C(=C/c2ccccc2F)SC(=S)N1CCC(=O)N1CCCCC1CCO (stereo not given) do in these assays?
RAD52 inh: inactive; RAD54 branch: inactive; DNA FID counter: inactive; PREPL inh: 46; UBC13 polyUb: inactive; beta cell repl: inactive; PREPL inh cf: 43

How did O=C1/C(=C/c2cccc(Cl)c2)SC(=S)N1CCC(=O)N1CCCCC1CCO (stereo not given) do in these assays?
RAD52 inh: inactive; RAD54 branch: inactive; DNA FID counter: inactive; PREPL inh: 45; UBC13 polyUb: inactive; beta cell repl: inactive; PREPL inh cf: 44

Results for C[C@@H]1CN([C@H](C)CO)C(=O)c2cc(C#Cc3cccnc3)cnc2O[C@H]1CN(C)S(=O)(=O)c1ccccc1F ?
RAD52 inh: inactive; RAD54 branch: inactive

Results for O=C(COc1cccc(Cl)c1)Nc1ccc(N2CCOCC2)cc1 ?
DNA FID counter: inactive; PREPL inh: 46; UBC13 polyUb: inactive; beta cell repl: inactive; PREPL inh cf: 47

What do the screens show for `C#CCOCCOCCOCCNc1nc(N2CCN(C(=O)[C@H]([C@@H](C)CC)n3cc(CCCN=C(N)N)nn3)CC2)nc(N2CCN(C(=O)[C@H]([C@@H](C)CC)n3cc(CCC(=O)O)nn3)CC2)n1`?
RAD52 inh: inactive; RAD54 branch: inactive

Results for O=C(COc1ccc(F)c(Cl)c1)Nc1ccc(N2CCOCC2)cc1 ?
RAD52 inh: inactive; RAD54 branch: inactive; PREPL inh: 56; UBC13 polyUb: inactive; beta cell repl: inactive; PREPL inh cf: 55

Results for O=C(C1CC1)N1CC[C@@H]2[C@@H](CO)Nc3ccc(C#Cc4ccc(F)cc4)cc3[C@@H]21 ?
RAD54 branch: inactive

How did CN(C)c1ccc(C(CNC(=O)c2ccc(-c3ccccc3)cc2)N2CCOCC2)cc1 (stereo not given) do in these assays?
RAD52 inh: inactive; RAD54 branch: inactive; PREPL inh: 46.8; UBC13 polyUb: inactive; beta cell repl: inactive; PREPL inh cf: 64.8

How did CCOc1cc(/C=C2/C(=N)N3C(=NC2=O)SN=C3S(C)(=O)=O)ccc1OC(=O)c1ccco1 do in these assays?
RAD54 branch: inactive; DNA FID counter: inactive; PREPL inh: 52; UBC13 polyUb: inactive; beta cell repl: inactive; PREPL inh cf: 71

What do the screens show for `COCC(=O)N(C)C[C@@H]1Oc2ncc(Br)cc2C(=O)N([C@H](C)CO)C[C@@H]1C`?
RAD54 branch: inactive

Results for Cc1ccn2c(Nc3ccccc3C)c(-c3ccccn3)nc2c1 ?
RAD52 inh: inactive; RAD54 branch: inactive; DNA FID counter: inactive; PREPL inh: 51.9; UBC13 polyUb: inactive; beta cell repl: inactive; PREPL inh cf: inactive

How did Oc1ccccc1N1CCN(c2ccc3ccccc3n2)CC1 do in these assays?
RAD52 inh: inactive; RAD54 branch: inactive; DNA FID counter: inactive; PREPL inh: 54; UBC13 polyUb: inactive; beta cell repl: inactive; PREPL inh cf: inactive

How did COc1cc(/C=C(\C#N)C(=O)c2ccc(O)c(O)c2)cc(I)c1O do in these assays?
RAD52 inh: inactive; RAD54 branch: inactive; PREPL inh: 55.8; UBC13 polyUb: inactive; beta cell repl: inactive; PREPL inh cf: inactive

How did COc1ccc2c(CC(=O)Nc3ccc(OC)c(S(=O)(=O)N4CCOCC4)c3)coc2c1 do in these assays?
RAD52 inh: inactive; RAD54 branch: inactive; DNA FID counter: inactive; PREPL inh: inactive; UBC13 polyUb: inactive; beta cell repl: inactive

How did CCCCC1=CC2=C(c3ccco3)C(=O)C(C)(OC(=O)c3ccc(OC)cc3)C(=O)C2=CN1CCN1CCOCC1 (stereo not given) do in these assays?
RAD54 branch: inactive; PREPL inh: 59.5; UBC13 polyUb: inactive; beta cell repl: inactive; PREPL inh cf: 46.5

What do the screens show for `c1ccc(-c2nc(N3CCCCCC3)c3ccccc3n2)nc1`?
RAD54 branch: 56; DNA FID counter: inactive; PREPL inh: 68; UBC13 polyUb: inactive; beta cell repl: inactive; PREPL inh cf: 65

How did COc1ccc(-n2nc3c(N4CCC(C(=O)NCC(C)c5ccccc5)CC4)nnc(C)c3c2C)cc1 (stereo not given) do in these assays?
RAD52 inh: inactive; RAD54 branch: inactive; DNA FID counter: inactive; PREPL inh: 50; UBC13 polyUb: inactive; beta cell repl: inactive; PREPL inh cf: inactive

What do the screens show for `CCCCCCC(=O)N1C/C=C\C(c2ccc(OC)cc2)N(Cc2ccc(F)cc2)C(=O)[C@H]1Cc1ccccc1` (stereo not given in full)?
RAD52 inh: inactive; PREPL inh: 48; UBC13 polyUb: inactive; beta cell repl: inactive; PREPL inh cf: 44

What do the screens show for `O=C(CCCN1C(=O)c2cccc3cccc(c23)C1=O)NCc1ccco1`?
RAD52 inh: inactive; DNA FID counter: inactive; PREPL inh: inactive; UBC13 polyUb: inactive; beta cell repl: inactive

How did Cc1nc2ccc([N+](=O)[O-])cc2c(=O)n1Cc1cccc(Br)c1 do in these assays?
RAD52 inh: inactive; RAD54 branch: inactive; DNA FID counter: inactive; PREPL inh: 45.3; UBC13 polyUb: inactive; beta cell repl: inactive; PREPL inh cf: inactive

What do the screens show for `CCCCN1C(=N)N([C@@H](CCC)CN2CCC[C@H]2CN2C(N)=NC[C@@H]2Cc2ccccc2)C[C@H]1[C@H](C)CC`?
RAD52 inh: inactive; RAD54 branch: inactive; PREPL inh: 44.7; UBC13 polyUb: inactive; beta cell repl: inactive; PREPL inh cf: 47.4

How did CCn1cc(C(=O)NN)c(=O)c2cc(F)c(N3CCCCC3)cc21 do in these assays?
RAD52 inh: inactive; RAD54 branch: inactive; DNA FID counter: inactive; UBC13 polyUb: inactive; beta cell repl: inactive

Results for CCCCN(CC)CCNC(=O)c1cc2c(-c3ccccc3F)nn(C)c2s1 ?
RAD52 inh: inactive; RAD54 branch: inactive; DNA FID counter: inactive; PREPL inh: inactive; UBC13 polyUb: inactive; beta cell repl: inactive

High-throughput results (PubChem BioAssay)
